# Paper PMC7862700, “An all-to-all approach to the identification of sequence-specific readers for epigenetic DNA modifications on cytosine”
# Legend:
# Test in all cases: DAPPL (digital affinity profiling via proximity ligation, sequencing); 10 mM Tris-HCl pH 7.5, 50 mM NaCl, 1 mM DTT, 4% glycerol, room temperature, 30 min; GST-TFs on glutathione beads, 16-mer random dsDNA library, 0.1% formaldehyde crosslink after washing; high values mean tight binding
# Details in all cases: protein: recombinant; tags: N-terminal GST; dsDNA, one strand shown
# ELK1 = target: T1, ELK1 (Homo sapiens, UniProt P19419 1-428)
# T1 sequence: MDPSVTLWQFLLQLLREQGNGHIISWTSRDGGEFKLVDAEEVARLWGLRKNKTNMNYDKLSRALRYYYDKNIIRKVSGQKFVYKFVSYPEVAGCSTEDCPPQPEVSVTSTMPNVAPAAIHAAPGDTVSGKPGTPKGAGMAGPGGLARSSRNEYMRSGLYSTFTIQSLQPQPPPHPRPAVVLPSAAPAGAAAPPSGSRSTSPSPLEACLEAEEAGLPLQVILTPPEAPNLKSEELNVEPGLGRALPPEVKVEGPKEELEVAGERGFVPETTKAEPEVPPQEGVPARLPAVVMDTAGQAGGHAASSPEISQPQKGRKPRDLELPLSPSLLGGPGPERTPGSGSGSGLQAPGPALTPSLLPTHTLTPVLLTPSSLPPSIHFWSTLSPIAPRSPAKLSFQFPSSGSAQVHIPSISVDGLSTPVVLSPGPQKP
# Procedure, shortened: (§1)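 Pools were built from human transcription factors expressed in yeast as GST fusions, captured on glutathione beads and DNA-barcoded, along with a tag-only sample. Incubation with 200 nmole of a 16-mer random double-stranded DNA library lasted 30 min at room temperature in Tris/NaCl/DTT/glycerol buffer, and was followed by washing, 0.1% formaldehyde crosslinking, proximity ligation, PCR amplification and Illumina NextSeq500 sequencing. Binding signal is the quotient of each hexamer's read frequency for a factor and its frequency for the tag-only sample.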
# GABPA = target: T2, GABPA (Homo sapiens, UniProt Q06546 1-454)
# T2 sequence: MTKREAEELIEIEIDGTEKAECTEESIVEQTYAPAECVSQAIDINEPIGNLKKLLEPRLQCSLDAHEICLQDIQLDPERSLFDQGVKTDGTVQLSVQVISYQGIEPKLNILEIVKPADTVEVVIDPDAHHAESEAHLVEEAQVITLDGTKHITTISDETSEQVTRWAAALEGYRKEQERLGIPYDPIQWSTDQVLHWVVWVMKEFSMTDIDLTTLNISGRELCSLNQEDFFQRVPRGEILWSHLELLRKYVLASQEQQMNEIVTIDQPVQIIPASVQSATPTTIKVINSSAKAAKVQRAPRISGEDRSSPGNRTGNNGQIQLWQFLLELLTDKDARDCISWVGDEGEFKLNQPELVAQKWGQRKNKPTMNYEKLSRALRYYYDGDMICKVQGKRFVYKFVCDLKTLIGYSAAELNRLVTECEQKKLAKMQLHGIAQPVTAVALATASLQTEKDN
# Procedure, shortened: as §1
# ERG = target: T3, ERG (Homo sapiens, UniProt P11308 1-479)
# T3 sequence: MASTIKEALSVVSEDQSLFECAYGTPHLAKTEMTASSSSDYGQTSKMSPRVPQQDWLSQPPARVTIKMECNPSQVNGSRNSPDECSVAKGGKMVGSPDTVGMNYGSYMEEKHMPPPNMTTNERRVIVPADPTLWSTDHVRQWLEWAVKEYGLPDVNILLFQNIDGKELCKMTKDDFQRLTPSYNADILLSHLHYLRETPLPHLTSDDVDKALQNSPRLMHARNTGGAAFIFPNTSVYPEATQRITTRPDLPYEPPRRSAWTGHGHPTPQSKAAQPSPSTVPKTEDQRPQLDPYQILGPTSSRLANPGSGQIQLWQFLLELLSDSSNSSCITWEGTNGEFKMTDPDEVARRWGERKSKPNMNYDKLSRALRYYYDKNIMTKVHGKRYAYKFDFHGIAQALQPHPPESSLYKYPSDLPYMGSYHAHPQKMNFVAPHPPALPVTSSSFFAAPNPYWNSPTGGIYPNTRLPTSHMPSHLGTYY
# Procedure, shortened: as §1
# ELF1 = ELF1 (Homo sapiens, UniProt P32519 1-619)
# Chain of ELF1 (P32519 whole entry): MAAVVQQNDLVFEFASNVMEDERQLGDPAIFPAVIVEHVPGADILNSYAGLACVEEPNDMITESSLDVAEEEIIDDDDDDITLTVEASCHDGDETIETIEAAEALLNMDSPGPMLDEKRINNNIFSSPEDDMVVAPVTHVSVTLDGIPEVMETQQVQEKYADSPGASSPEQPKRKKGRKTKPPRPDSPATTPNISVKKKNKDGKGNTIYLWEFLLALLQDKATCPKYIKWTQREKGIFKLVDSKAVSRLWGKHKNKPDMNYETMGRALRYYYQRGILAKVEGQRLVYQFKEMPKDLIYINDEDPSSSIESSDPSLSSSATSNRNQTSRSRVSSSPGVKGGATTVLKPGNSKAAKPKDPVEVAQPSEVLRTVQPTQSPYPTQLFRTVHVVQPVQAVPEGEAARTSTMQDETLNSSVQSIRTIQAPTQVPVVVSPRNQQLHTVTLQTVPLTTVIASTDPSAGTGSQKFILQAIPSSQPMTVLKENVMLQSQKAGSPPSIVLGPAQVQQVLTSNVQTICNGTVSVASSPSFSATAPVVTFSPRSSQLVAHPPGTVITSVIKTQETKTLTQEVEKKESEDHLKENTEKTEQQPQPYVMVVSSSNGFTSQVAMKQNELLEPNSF
# Procedure, shortened: as §1
# EHF = target: T4, EHF (Homo sapiens, UniProt Q9NZC4 1-300)
# T4 sequence: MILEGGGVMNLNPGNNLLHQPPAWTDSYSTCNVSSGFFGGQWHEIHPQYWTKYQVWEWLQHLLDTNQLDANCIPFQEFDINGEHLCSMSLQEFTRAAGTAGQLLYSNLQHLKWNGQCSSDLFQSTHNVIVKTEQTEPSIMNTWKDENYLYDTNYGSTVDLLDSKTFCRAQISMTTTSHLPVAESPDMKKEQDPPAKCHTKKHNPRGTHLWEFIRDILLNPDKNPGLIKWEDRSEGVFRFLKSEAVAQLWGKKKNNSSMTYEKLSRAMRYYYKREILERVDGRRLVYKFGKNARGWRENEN
# Procedure, shortened: as §1
# SPI1 = SPI1 (Homo sapiens, UniProt P17947 1-270)
# Procedure, shortened: as §1
# SPIB = SPIB (Homo sapiens, UniProt Q01892 1-262)
# Chain of SPIB (Q01892 whole entry): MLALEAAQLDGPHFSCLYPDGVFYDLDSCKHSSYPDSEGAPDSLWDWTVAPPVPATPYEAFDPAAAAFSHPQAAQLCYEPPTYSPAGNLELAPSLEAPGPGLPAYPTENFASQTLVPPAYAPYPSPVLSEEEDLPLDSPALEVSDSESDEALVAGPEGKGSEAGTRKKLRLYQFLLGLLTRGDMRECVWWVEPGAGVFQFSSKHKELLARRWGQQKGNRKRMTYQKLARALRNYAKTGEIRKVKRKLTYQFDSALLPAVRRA
# Procedure, shortened: as §1
# FEV = target: T5, FEV (Homo sapiens, UniProt Q99581 1-238)
# T5 sequence: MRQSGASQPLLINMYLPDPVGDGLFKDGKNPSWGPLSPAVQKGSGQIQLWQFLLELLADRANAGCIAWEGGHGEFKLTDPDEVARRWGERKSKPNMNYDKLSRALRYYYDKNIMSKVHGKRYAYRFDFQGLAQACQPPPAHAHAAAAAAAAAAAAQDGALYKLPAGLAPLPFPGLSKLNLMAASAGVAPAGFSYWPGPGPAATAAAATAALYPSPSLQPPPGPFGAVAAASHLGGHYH
# Procedure, shortened: as §1
# ETV5 = ETV5 (Homo sapiens, UniProt P41161 1-510)
# Chain of ETV5 (P41161 whole entry): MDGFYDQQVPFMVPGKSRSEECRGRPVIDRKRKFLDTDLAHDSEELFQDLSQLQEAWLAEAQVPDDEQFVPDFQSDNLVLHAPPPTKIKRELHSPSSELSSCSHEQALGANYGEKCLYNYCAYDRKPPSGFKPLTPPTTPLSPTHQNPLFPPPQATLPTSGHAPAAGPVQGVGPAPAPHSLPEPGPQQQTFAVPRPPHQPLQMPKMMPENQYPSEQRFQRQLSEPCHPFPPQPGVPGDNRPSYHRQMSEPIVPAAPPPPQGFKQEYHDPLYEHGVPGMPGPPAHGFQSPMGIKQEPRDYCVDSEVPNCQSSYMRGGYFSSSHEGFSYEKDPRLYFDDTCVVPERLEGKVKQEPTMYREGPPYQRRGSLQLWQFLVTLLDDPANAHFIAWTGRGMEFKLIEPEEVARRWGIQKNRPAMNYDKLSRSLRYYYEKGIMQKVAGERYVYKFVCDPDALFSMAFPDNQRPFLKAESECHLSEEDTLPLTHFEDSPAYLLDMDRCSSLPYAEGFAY
# Procedure, shortened: as §1
# ELF4 = ELF4 (Homo sapiens, UniProt Q99607 1-663)
# Chain of ELF4 (Q99607 whole entry): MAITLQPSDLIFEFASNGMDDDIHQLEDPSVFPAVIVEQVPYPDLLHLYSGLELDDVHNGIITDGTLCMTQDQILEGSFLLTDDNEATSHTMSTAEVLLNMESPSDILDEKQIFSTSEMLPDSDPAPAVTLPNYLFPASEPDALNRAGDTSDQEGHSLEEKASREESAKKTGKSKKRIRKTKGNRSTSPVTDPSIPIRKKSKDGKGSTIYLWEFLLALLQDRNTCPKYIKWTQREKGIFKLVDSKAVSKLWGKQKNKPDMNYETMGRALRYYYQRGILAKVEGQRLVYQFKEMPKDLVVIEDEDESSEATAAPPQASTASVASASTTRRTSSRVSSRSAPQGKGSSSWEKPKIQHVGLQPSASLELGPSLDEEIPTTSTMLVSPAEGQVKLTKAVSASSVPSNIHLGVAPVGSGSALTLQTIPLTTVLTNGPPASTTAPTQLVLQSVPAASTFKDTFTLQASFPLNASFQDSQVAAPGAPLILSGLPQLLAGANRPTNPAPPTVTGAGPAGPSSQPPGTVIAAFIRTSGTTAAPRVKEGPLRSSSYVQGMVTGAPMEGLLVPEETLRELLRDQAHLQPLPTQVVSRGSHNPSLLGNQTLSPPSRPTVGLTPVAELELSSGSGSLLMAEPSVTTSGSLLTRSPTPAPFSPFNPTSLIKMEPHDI
# Procedure, shortened: as §1
# ELK4 = target: T6, ELK4 (Homo sapiens, UniProt P28324-2 1-405)
# T6 sequence: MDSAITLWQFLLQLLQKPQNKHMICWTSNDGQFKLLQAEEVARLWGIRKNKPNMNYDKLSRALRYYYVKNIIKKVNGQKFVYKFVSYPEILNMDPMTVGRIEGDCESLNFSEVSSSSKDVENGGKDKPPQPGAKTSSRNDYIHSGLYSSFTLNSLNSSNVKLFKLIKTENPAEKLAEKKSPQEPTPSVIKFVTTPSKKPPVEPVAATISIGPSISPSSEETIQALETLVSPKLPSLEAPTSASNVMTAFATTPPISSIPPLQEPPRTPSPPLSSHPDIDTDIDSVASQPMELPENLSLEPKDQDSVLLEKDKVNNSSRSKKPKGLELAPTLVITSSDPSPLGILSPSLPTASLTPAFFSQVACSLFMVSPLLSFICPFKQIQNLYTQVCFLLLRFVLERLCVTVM
# Procedure, shortened: as §1
# ELF3 = target: T7, ELF3 (Homo sapiens, UniProt P78545 1-371)
# T7 sequence: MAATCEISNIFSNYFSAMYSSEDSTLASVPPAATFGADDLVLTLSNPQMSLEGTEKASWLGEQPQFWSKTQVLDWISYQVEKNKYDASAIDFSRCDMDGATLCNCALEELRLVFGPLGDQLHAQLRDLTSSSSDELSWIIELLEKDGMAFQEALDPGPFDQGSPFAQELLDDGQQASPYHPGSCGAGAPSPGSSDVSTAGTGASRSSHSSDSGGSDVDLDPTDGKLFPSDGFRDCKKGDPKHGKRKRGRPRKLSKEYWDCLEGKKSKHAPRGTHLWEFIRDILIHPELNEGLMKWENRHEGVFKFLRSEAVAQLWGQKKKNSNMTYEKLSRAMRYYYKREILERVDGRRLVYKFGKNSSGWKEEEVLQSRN
# Procedure, shortened: as §1
# ETV1 = ETV1 (Homo sapiens, UniProt P50549 1-477)
# Chain of ETV1 (P50549 whole entry): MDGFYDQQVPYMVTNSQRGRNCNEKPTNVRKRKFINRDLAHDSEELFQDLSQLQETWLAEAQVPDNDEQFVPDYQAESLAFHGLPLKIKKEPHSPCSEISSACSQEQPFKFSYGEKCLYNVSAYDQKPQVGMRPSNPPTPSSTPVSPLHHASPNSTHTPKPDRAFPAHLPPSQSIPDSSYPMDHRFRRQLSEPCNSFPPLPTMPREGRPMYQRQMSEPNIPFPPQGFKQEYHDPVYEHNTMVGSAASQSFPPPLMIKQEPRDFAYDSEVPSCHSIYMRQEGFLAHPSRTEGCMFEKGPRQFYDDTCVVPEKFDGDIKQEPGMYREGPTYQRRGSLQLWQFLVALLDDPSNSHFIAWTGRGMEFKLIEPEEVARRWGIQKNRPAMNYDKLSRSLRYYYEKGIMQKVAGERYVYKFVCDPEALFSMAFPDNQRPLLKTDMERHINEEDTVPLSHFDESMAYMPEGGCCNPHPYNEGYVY
# Procedure, shortened: as §1
# ERF = target: T8, ERF (Homo sapiens, UniProt P50548 1-548)
# T8 sequence: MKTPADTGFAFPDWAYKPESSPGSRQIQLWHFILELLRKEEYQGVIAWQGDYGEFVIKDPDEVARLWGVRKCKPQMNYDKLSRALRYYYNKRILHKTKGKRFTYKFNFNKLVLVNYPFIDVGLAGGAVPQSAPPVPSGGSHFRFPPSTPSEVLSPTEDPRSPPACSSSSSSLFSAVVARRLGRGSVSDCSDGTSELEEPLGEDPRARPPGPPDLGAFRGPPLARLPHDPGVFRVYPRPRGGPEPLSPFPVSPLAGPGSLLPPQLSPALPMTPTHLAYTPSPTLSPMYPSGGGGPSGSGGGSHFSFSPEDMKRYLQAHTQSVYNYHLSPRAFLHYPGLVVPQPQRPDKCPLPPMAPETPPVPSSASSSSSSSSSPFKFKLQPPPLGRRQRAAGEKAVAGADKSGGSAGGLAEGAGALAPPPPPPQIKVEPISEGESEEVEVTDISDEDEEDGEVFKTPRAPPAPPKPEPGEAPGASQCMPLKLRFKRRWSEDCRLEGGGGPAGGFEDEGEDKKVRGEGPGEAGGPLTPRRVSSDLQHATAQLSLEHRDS
# Procedure, shortened: as §1
# ETV3L = target: T9, ETV3L (Homo sapiens, UniProt Q6ZN32 1-361)
# T9 sequence: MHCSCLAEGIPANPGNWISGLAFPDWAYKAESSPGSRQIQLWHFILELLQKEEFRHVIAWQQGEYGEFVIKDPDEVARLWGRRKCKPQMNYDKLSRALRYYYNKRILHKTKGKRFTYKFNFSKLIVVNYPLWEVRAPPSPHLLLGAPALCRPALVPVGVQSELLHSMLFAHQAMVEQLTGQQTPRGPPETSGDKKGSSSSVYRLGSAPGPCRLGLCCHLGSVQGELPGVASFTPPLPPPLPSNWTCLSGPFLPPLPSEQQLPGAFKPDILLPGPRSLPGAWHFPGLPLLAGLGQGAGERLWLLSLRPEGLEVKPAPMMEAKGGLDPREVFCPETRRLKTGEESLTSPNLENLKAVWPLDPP
# Procedure, shortened: as §1
# ETS2 = target: T10, ETS2 (Homo sapiens, UniProt P15036 1-469)
# T10 sequence: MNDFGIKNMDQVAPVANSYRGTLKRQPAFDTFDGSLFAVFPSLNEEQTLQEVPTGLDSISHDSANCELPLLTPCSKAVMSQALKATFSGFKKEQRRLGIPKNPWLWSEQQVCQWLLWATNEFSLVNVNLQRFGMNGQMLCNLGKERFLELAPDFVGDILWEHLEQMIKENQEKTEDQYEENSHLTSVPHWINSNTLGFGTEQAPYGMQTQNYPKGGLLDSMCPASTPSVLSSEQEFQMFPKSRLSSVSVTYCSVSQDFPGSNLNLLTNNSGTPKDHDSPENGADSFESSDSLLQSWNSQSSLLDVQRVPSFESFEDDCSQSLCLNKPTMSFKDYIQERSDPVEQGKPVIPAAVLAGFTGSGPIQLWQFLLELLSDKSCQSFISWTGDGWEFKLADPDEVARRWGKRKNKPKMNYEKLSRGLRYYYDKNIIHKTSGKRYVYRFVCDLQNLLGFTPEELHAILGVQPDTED
# Procedure, shortened: as §1
# SPDEF = target: T11, SPDEF (Homo sapiens, UniProt O95238 1-335)
# T11 sequence: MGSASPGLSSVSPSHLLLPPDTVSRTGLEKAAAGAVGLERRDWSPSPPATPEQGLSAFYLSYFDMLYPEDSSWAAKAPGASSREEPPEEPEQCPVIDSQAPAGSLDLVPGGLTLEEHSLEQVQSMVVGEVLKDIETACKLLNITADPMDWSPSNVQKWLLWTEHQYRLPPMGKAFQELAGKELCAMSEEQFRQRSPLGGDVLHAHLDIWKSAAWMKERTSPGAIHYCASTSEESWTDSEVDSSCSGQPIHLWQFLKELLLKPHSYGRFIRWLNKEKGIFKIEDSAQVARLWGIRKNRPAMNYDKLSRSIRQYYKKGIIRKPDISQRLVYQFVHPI
# Procedure, shortened: as §1
# ETV7 = target: T12, ETV7 (Homo sapiens, UniProt Q9Y603 1-341)
# T12 sequence: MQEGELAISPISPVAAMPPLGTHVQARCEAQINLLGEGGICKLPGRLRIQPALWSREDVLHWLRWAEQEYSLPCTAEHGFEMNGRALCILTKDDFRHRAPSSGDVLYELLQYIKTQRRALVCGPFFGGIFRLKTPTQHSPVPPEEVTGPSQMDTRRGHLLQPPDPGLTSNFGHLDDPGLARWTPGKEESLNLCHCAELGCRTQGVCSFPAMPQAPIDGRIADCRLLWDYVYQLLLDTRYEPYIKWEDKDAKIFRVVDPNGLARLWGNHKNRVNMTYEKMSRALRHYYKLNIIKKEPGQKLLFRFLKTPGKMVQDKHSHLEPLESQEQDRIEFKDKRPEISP
# Procedure, shortened: as §1
# ETV3 = target: T13, ETV3 (Homo sapiens, UniProt P41162-2 1-143)
# T13 sequence: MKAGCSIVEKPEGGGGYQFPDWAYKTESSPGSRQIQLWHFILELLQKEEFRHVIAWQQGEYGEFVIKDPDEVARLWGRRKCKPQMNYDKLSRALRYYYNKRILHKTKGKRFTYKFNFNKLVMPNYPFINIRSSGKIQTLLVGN
# Procedure, shortened: as §1
# ETV6 = ETV6 (Homo sapiens, UniProt P41212 1-452)
# Chain of ETV6 (P41212 whole entry): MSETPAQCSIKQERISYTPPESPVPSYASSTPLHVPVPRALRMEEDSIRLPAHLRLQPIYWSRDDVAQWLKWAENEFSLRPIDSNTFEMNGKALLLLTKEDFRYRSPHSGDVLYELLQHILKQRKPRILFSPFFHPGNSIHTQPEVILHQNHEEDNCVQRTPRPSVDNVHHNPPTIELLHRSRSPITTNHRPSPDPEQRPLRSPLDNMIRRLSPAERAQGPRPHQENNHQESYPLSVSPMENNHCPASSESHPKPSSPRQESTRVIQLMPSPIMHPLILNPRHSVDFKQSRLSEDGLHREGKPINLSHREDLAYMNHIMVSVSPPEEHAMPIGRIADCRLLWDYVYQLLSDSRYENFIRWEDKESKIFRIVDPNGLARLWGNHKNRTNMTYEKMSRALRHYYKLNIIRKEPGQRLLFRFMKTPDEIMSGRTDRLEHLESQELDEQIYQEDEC
# Procedure, shortened: as §1
sequence,measurement,setting,value
TCAAGT,binding signal,ELK1,"1.14 fold enrichment (6-mer frequency, TF over GST control)"
same,binding signal,GABPA,"1.07 fold enrichment (6-mer frequency, TF over GST control)"
same,binding signal,ERG,"1.04 fold enrichment (6-mer frequency, TF over GST control)"
same,binding signal,ELF1,"1.02 fold enrichment (6-mer frequency, TF over GST control)"
same,binding signal,EHF,"1.12 fold enrichment (6-mer frequency, TF over GST control)"
same,binding signal,SPI1,"1.06 fold enrichment (6-mer frequency, TF over GST control)"
same,binding signal,SPIB,"1.08 fold enrichment (6-mer frequency, TF over GST control)"
same,binding signal,FEV,"1.05 fold enrichment (6-mer frequency, TF over GST control)"
same,binding signal,ETV5,"1.07 fold enrichment (6-mer frequency, TF over GST control)"
same,binding signal,ELF4,"1.13 fold enrichment (6-mer frequency, TF over GST control)"
same,binding signal,ELK4,"1.19 fold enrichment (6-mer frequency, TF over GST control)"
same,binding signal,ELF3,"1.13 fold enrichment (6-mer frequency, TF over GST control)"
same,binding signal,ETV1,"1.15 fold enrichment (6-mer frequency, TF over GST control)"
same,binding signal,ERF,"1.06 fold enrichment (6-mer frequency, TF over GST control)"
same,binding signal,ETV3L,"1.12 fold enrichment (6-mer frequency, TF over GST control)"
same,binding signal,ETS2,"1.09 fold enrichment (6-mer frequency, TF over GST control)"
same,binding signal,SPDEF,"1.17 fold enrichment (6-mer frequency, TF over GST control)"
same,binding signal,ETV7,"1.03 fold enrichment (6-mer frequency, TF over GST control)"
same,binding signal,ETV3,"1.1 fold enrichment (6-mer frequency, TF over GST control)"
same,binding signal,ETV6,"1.07 fold enrichment (6-mer frequency, TF over GST control)"
